How the values were obtained:
Test in all cases: log2 ratio of Biotin-Ahx-Ub-VS probe labelling (fragment/DMSO); higher = less target engagement (more negative = stronger competition), active = hit call of the paper (q ≤ 0.05, log2 ratio ≤ -1)
Details in all cases: compound concentration: 200 uM; treatment time: 3 h
USP9X = USP9X (UniProt Q93008)
How it was run: (§1)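 HEK293T lysate (495 µg per sample, in Tris/CHAPS/IGEPAL buffer with protease inhibitors) was treated in triplicate with fragment at 200 µM or with DMSO for 3 h. It was then treated with Biotin-Ahx-Ub-VS (0.5 µM final) for 1 h. Labelled DUBs were NeutrAvidin-enriched, digested with LysC and trypsin, and run by diaPASEF LC-MS/MS. Spectronaut label-free quantities were global-median-normalised. Values are average log2 ratios fragment/DMSO by unpaired t-test, using proteins with ≥2 unique peptides.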

UniProt O00487 = target: UniProt O00487
How it was run: as §1

UniProt O00507 = target: UniProt O00507
How it was run: as §1

UniProt P51784 = target: UniProt P51784
How it was run: as §1

UniProt Q5T2D3 = target: T1, UniProt Q5T2D3
T1 sequence (whole entry): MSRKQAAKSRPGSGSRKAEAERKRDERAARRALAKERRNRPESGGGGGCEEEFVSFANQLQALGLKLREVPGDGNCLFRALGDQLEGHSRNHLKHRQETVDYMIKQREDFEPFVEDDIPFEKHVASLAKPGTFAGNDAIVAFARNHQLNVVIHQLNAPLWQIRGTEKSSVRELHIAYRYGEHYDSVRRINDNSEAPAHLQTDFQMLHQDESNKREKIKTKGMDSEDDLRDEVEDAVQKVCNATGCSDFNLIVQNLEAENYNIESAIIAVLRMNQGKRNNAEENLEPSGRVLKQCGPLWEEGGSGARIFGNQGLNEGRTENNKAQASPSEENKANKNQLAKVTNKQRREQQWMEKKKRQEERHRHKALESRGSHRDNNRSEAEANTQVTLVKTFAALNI
How it was run: as §1

UniProt Q8TE49 = target: T2, UniProt Q8TE49
T2 sequence (whole entry): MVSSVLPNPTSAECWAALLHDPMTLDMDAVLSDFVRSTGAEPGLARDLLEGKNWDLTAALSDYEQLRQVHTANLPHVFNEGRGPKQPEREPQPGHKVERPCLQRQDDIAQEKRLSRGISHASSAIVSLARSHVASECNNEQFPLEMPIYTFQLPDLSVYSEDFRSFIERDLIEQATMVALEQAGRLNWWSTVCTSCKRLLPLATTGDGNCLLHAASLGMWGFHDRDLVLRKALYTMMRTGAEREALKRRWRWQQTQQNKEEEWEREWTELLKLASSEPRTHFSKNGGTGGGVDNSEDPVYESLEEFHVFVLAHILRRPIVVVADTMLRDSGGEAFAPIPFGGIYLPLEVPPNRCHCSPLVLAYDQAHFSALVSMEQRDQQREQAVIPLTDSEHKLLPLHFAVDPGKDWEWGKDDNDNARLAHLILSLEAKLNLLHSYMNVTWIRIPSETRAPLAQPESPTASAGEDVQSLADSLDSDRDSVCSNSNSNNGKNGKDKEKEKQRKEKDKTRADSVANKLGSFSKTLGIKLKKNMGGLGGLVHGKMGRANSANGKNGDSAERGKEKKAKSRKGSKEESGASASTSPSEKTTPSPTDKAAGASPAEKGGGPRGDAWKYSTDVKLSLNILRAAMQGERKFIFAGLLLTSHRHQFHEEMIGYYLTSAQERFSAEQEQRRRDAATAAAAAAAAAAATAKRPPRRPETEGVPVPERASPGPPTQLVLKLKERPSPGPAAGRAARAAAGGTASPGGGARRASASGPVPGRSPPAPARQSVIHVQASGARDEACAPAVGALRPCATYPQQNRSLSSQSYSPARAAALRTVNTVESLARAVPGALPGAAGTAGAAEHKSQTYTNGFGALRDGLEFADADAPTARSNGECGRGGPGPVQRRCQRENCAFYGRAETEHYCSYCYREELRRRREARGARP
How it was run: as §1

UniProt Q9P2H5 = target: T3, UniProt Q9P2H5
T3 sequence (whole entry): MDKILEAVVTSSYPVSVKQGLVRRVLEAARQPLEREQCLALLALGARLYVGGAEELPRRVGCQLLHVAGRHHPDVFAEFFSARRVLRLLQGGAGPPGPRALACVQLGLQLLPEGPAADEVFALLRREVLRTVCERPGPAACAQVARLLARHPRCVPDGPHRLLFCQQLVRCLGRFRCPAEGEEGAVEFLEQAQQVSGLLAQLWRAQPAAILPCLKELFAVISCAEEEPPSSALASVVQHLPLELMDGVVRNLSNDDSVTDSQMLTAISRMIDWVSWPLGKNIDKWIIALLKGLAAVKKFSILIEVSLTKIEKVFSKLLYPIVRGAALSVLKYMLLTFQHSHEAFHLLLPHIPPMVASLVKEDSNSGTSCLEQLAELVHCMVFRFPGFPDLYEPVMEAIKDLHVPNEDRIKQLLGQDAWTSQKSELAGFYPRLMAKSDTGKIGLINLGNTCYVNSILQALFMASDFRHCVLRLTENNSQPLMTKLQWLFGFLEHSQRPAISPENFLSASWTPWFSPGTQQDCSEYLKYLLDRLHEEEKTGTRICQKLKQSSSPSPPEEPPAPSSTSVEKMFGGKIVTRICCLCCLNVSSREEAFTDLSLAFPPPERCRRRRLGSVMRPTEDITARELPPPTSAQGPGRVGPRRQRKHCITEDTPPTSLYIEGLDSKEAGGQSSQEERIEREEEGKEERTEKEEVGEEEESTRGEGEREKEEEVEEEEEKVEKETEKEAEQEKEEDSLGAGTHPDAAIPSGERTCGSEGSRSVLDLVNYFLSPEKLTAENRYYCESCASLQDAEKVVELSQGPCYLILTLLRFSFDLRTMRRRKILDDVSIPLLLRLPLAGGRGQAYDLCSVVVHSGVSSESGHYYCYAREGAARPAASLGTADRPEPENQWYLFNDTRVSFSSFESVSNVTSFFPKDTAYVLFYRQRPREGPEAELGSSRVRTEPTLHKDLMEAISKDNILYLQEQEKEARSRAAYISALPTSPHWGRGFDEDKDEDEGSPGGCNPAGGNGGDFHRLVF
How it was run: as §1

UniProt Q9UGI0 = target: T4, UniProt Q9UGI0
T4 sequence (whole entry): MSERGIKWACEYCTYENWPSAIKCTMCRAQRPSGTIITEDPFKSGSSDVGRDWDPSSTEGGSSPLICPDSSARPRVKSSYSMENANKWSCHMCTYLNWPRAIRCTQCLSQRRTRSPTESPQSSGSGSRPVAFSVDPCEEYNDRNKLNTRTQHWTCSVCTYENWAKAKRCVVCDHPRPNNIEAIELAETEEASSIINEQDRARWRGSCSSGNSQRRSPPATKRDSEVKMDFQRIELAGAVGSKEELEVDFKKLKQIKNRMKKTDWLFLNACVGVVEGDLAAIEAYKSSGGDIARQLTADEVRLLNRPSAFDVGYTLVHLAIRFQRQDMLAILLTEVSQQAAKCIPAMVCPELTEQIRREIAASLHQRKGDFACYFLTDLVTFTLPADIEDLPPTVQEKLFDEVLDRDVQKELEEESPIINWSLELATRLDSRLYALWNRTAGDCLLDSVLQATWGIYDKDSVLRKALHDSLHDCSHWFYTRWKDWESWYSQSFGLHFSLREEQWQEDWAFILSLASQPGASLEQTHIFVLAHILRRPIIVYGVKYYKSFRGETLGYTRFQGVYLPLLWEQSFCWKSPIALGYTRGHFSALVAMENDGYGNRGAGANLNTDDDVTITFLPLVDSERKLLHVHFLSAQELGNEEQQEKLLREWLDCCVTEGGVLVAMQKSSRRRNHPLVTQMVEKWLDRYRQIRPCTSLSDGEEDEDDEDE
How it was run: as §1

YOD1 = target: T5, YOD1 (UniProt Q5VVQ6)
T5 sequence (whole entry): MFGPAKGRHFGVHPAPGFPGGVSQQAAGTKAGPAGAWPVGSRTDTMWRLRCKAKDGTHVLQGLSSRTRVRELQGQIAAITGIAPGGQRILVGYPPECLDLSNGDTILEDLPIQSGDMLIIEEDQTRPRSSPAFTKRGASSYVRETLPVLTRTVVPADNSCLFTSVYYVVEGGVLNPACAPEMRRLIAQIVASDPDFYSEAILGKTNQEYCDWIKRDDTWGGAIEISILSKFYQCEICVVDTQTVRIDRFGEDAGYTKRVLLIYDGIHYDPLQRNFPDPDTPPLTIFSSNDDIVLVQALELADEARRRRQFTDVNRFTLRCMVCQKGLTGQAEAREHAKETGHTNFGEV
How it was run: as §1

Measured: log2 ratio of Biotin-Ahx-Ub-VS probe labelling

Sequence of UniProt P51784 (P51784 whole entry): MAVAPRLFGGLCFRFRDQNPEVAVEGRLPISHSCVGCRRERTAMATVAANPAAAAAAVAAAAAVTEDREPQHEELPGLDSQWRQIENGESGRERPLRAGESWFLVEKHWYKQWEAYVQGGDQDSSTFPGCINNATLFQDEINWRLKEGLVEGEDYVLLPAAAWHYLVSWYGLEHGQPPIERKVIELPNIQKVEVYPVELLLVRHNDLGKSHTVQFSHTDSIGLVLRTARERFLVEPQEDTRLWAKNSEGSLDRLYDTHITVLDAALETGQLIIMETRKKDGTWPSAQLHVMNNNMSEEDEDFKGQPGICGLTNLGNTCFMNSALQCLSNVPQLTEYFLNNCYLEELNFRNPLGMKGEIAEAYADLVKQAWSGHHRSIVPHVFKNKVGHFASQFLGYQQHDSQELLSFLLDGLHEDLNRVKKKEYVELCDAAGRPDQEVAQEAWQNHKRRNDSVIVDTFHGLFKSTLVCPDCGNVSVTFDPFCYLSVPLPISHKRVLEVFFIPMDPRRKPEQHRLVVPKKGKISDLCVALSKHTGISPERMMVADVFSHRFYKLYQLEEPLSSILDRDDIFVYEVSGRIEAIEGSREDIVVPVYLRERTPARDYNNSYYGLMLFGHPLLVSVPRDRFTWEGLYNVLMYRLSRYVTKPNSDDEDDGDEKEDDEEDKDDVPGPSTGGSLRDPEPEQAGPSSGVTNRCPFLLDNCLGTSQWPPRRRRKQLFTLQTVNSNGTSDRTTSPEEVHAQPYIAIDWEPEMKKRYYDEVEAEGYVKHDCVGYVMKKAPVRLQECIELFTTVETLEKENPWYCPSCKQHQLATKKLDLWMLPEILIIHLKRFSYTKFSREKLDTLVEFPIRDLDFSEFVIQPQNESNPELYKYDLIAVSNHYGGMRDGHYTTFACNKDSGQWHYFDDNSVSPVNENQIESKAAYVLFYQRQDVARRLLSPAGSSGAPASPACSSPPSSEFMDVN
Sequence of UniProt O00487 (O00487 whole entry): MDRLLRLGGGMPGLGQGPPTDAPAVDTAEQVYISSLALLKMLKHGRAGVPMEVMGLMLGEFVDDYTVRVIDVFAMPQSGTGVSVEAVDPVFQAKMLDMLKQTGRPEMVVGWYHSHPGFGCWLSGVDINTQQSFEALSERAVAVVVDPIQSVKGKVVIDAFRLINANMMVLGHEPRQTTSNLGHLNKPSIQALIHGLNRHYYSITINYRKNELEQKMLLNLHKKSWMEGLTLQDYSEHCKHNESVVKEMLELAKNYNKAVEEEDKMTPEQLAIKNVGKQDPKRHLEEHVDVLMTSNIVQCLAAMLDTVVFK
Sequence of UniProt O00507 (O00507 whole entry): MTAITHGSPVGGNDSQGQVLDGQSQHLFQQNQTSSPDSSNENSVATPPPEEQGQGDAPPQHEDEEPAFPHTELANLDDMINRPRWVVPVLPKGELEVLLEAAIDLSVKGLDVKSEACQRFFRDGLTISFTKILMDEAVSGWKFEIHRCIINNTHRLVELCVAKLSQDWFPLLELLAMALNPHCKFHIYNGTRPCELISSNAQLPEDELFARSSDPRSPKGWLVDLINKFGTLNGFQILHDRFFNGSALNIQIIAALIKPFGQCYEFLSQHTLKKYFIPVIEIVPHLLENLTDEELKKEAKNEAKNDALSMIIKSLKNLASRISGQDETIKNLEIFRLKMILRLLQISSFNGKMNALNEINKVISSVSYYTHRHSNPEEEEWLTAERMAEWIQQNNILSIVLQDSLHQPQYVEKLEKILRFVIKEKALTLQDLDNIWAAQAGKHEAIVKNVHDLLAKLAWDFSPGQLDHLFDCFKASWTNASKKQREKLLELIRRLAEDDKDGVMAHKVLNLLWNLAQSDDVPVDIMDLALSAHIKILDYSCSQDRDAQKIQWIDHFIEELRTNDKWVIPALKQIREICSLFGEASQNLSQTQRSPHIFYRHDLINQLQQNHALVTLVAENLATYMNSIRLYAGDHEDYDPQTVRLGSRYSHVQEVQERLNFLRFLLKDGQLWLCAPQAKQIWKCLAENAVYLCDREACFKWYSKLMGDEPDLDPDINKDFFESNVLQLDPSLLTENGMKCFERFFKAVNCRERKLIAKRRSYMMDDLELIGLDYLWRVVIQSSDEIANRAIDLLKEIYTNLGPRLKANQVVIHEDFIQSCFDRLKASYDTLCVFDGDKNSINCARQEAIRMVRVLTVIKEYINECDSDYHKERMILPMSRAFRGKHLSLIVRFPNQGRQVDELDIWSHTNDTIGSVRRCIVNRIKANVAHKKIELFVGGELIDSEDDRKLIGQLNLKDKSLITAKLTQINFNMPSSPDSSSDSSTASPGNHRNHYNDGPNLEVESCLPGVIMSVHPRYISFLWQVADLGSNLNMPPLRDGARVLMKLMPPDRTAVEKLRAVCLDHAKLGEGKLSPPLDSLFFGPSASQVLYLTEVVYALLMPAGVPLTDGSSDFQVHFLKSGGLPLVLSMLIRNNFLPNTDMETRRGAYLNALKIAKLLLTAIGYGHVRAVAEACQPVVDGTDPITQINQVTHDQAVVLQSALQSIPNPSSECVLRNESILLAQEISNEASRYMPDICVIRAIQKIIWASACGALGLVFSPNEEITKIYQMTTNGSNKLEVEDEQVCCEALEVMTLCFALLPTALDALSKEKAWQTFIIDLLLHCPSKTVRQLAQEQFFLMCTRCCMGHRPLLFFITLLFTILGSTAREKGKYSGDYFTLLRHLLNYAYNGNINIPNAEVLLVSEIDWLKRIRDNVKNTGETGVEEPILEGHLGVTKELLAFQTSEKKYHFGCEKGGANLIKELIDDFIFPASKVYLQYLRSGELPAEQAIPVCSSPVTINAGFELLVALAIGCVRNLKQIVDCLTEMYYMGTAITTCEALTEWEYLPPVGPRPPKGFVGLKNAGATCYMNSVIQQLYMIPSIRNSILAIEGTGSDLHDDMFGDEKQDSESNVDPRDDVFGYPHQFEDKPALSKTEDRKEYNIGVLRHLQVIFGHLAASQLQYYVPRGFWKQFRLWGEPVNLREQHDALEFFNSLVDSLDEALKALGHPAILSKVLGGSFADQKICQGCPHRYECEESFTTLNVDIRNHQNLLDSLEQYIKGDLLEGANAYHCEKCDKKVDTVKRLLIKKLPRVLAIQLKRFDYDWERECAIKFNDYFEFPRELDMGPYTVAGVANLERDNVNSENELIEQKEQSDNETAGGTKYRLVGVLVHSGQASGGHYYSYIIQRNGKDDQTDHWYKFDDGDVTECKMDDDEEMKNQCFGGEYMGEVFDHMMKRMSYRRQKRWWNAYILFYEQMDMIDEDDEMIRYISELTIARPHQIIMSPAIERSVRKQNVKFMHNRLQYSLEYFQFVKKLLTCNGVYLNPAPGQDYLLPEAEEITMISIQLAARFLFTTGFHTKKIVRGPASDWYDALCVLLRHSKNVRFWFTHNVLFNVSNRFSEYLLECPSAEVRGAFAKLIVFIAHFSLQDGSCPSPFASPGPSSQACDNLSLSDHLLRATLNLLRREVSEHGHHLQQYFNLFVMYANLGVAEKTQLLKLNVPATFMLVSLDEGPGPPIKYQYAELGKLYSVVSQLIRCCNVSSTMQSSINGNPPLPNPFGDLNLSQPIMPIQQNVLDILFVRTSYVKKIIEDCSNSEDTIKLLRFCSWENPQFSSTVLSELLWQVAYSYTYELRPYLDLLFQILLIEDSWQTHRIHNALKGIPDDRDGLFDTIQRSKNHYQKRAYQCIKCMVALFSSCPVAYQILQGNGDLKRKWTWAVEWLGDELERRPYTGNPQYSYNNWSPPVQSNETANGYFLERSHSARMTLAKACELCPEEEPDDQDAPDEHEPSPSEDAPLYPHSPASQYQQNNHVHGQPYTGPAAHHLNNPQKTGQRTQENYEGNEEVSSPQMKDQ

O=C(CCl)Nc1nc(-c2cccs2)cs1
inactive: USP9X -0.505 | UniProt O00487 -0.17 | UniProt O00507 -0.168 | UniProt P51784 0.104 | UniProt Q5T2D3 -0.239 | UniProt Q8TE49 -0.68 | UniProt Q9P2H5 -0.138 | YOD1 0.237
active: UniProt Q9UGI0 -2.34

Source: the supplement of paper PMC11732987, “Enantioselective OTUD7B fragment discovery through chemoproteomics screening and high-throughput optimisation” (Communications Chemistry, 2025)
